Compound activity as filed in PubChem BioAssay.
A selection: hits, their analogues and other compounds. The true share with any hit is near 1.8%.
PAD4 FP inh = human PAD4 inhibitors, primary screen, biochemical, fluorescence polarization, 1536-well format; recombinant PAD4, RCA probe fluorescence polarization; inhibition, % at 6.36 µM; actives 0.41% (n = 330,000); AID 485272, 2010;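 active = percent inhibition above a cutoff equal to the mean of all tested compounds plus 3 SD, cut at about 15% in these data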;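 also: 0% = PAD4 with RCA probe and DMSO and 100% = probe without PAD4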
LYPLA2 counter = LYPLA2 inhibitors, primary screen, counter-screen for PME1 inhibitor project, biochemical, fluorescence polarization, FP-Rh probe ABPP. AID 2177, 2009. Acyl-protein thioesterase 2 (Homo sapiens), O95372. inhibition, % at 5.9 µM. actives 0.38% (n = 320,000). recombinant LYPLA2;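 active = inhibition above the screen-wide mean plus 3 SD, limit set per campaign, cut at about 26% in these data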;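 also: 0% = LYPLA2 with DMSO and 100% = wells lacking LYPLA2 enzyme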
Target sequence (O95372 whole entry, looked up): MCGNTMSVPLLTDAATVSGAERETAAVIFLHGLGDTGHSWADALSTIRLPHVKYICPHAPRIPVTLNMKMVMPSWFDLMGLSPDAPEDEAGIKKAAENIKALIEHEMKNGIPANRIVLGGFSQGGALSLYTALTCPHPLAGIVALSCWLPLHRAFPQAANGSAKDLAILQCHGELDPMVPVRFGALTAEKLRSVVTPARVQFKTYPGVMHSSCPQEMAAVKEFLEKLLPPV
Fam108B inh = mouse Fam108B serine hydrolase inhibitors, primary screen, counter-screen for RBBP9 inhibitor project, biochemical, fluorescence polarization; AID 1947, 2009; actives 0.33% (n = 300,000); recombinant Fam108B, FP-Rh probe fluorescence polarization; inhibition, % at 9.51 µM;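 active = inhibition above the screen mean inhibition plus 3 SD, computed separately per campaign, cut at about 18% in these data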;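 also: inhibitors lower polarization as less probe binds the enzyme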
GSTO1 inh = inhibitors of recombinant GSTO1, primary screen, counter-screen for RBBP9 inhibitor project, biochemical, fluorescence polarization | activity-based probe fluorescence polarization | AID 1974, 2009 | actives 1.1% (n = 300,000) | inhibition, % at 5.96 µM;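 active = inhibition above the campaign mean inhibition plus 3 SD, cut at about 35% in these data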;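 also: 0% = GSTO1-1 with DMSO and 100% = wells lacking GSTO1-1 enzyme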
Target sequence (P78417 whole entry, looked up): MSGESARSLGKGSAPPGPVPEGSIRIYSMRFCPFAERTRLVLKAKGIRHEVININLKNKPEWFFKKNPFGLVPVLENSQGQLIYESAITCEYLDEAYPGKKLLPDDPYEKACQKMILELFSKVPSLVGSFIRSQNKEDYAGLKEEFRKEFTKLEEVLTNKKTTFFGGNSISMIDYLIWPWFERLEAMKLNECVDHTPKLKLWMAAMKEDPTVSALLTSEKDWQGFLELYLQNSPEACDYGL
LYPLA1 inh = LYPLA1 inhibitors, primary screen, counter-screen for PME1 inhibitor project, biochemical, fluorescence polarization, FP-Rh probe ABPP; AID 2174, 2009; actives 0.16% (n = 320,000); recombinant LYPLA1; inhibition, % at 5.9 µM; Acyl-protein thioesterase 1 (Homo sapiens), O75608;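 active = inhibition above the mean of all tested compounds plus 3 SD, set per campaign, cut at about 14% in these data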;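 also: inhibitors block serine hydrolase probe labeling of LYPLA1 so polarization falls; 0% = enzyme with DMSO and 100% = wells lacking LYPLA1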
Target sequence (O75608 whole entry, looked up): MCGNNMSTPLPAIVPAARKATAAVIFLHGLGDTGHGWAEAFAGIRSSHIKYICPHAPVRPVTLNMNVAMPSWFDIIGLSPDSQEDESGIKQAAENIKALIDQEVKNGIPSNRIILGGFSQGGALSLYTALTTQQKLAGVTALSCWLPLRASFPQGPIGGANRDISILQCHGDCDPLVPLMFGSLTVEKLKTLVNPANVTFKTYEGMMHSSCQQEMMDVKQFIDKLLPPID
PME-1 inh = PME-1 inhibitors via competitive probe labeling, primary screen, biochemical, fluorescence polarization, FP-Rh probe, HTS; Protein phosphatase methylesterase 1 (Homo sapiens), Q9Y570; recombinant PME-1; inhibition, % at 5.9 µM; actives 0.53% (n = 320,000);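 active = inhibition above the campaign mean of all compounds plus 3 SD, cut at about 26% in these data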;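 also: competitive labeling of PME-1 active site by serine hydrolase directed probe; 0% = PME-1 with DMSO and 100% = wells lacking PME-1 enzyme; inhibitors block probe labeling so polarization falls and inhibition rises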
Fam108b confirm = mouse Fam108b serine hydrolase inhibitors, confirmation, counter-screen for RBBP9 inhibitor project, biochemical, fluorescence polarization, triplicate. shares compounds with Fam108B inh. inhibition, % at 9.51 µM. actives 44% (n = 930). recombinant Fam108b, FP-Rh probe fluorescence polarization;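 active = inhibition above a limit from the primary screen, the mean over all compounds plus 3 SD, cut at about 19% in these data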;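 also: 0% = median of active Fam108b wells and 100% = catalytically dead S170A mutant; inhibitors free the probe so polarization falls as inhibition rises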
Fam108b inh = inhibition of mouse Fam108b by HTS hits, late-stage follow-up, biochemical, gel-based ABPP, soluble recombinant form; shares compounds with Fam108B inh; actives 44% (n = 260); inhibition, % at 20 µM; fluorophosphonate probe; in the data active = inhibition above about 40%
Starred values were filed as active, the others as inactive; x = no result shown; + = active, no number.

SMILES	PAD4 FP inh	LYPLA2 counter	Fam108B inh	GSTO1 inh	LYPLA1 inh	PME-1 inh	Fam108b confirm	others
CC(=O)Nc1ccc(N=Cc2c(O)c(C(=O)Nc3ccccc3)cc3ccccc23)cc1	-4.2	-0.3	21.8*	-8.4	0.1	3.1	14.0
COc1ccc(N2CCN(S(=O)(=O)c3ccc4oc(=O)ccc4c3)CC2)cc1	-7.5	7.3	1.5	-1.4	2.0	3.1	x
Cc1cccc(-c2nc3c(s2)CCc2onc(-c4ccc(Br)cc4)c2-3)c1	-0.8	3.9	-5.7	11.9	-0.8	2.5	x
Cc1cc(Nc2ccc(Cl)cc2)nc(NCc2ccccc2)n1	-5.0	-1.5	33.5*	-9.4	-5.3	13.9	32.1*	Fam108b inh=45.0*
CC(C)Oc1ccc(CCC(=O)N/N=C/c2ccc3c(c2)OCO3)cc1	1.4	8.1	25.5*	25.2	-0.5	41.4*	0.1
CCOC(=O)N/N=C/c1cc(OC)c(O)c(OC)c1	2.7	-2.5	3.5	1.6	-4.1	-0.5	x
N#CC/C(N)=N/Nc1nc2ccccc2nc1Cc1ccccc1	-6.2	9.6	45.7*	-20.2	-10.3	32.6*	23.8*
COc1cc2cc(-c3ccc(O)cc3O)nc(C)c2cc1OC	-2.8	7.4	19.6*	0.6	4.5	15.7	20.9*
O=C1CCCN1Cc1ccccc1	-1.9	-6.3	-0.7	2.9	-4.2	-3.9	x
COc1ccc(OC)c(-n2c(=S)[nH]c3cc(C(=O)NCCCN4CCCC4=O)ccc3c2=O)c1	1.4	-3.7	-0.1	6.2	-5.3	-1.0	x
O=C1C2=C(Nc3ccccc3SC2c2ccco2)c2ccccc21 (stereo not given)	2.4	8.3	31.4*	-21.6	-5.2	28.5*	9.5
COc1cccc(OCCn2cc(/C=N/NC(=O)c3ccncc3)c3ccccc32)c1	5.3	5.8	25.3*	-9.6	3.2	25.3	2.0
O=C(N/N=C/c1c(O)ccc2ccccc12)c1cccc(C(F)(F)F)c1	0.1	0.8	18.7*	-4.3	-10.8	14.6	9.2
CC(=O)N1CCn2c3ccc(C)cc3c3cccc1c32	-2.5	2.7	1.8	5.4	5.8	1.2	x
NS(=O)(=O)c1ccc(Nc2nc(-c3ccc(O)cc3O)cs2)cc1	-3.2	0.0	22.6*	8.1	-9.3	11.8	98.6*	Fam108b inh=35.0
c1cc2c3c(cccc3c1)NC(c1ccc3c(c1)OCO3)N2	-5.5	-3.5	24.0*	35.5*	-8.4	22.8	4.4
COc1cc(N)c(Cc2nccc3cc(OC)c(OC)cc23)cc1OC	-15.6	-9.2	-0.5	14.1	-3.1	-0.7	x
COCCN(CCOC)C(=O)c1ccc(CSc2nc3ccccc3s2)cc1	7.2	7.1	3.0	-0.9	3.3	-6.3	x
Cc1ccc(NC(=O)COC(=O)COc2cccc3c2OC(C)(C)C3)c(C)c1	3.1	3.7	0.6	0.3	0.9	3.9	x
N=c1oc2cc(O)ccc2cc1C(=O)Nc1ccc(Cl)cc1	1.4	2.4	21.9*	-3.4	8.6	2.8	-4.8
CCOc1ccc2[nH]c(C(=O)N/N=C/c3cc(OC)c(OC)c(OC)c3)cc2c1	-5.3	-9.4	28.5*	2.3	-8.8	15.7	-5.9
Cc1ccc(NC(=O)c2ccc(Nc3c([N+](=O)[O-])cc([N+](=O)[O-])cc3[N+](=O)[O-])cc2)cc1	-2.5	11.6	22.5*	18.8	-1.9	36.5*	13.7
Cc1nn(-c2ccccc2)c(Cl)c1/C=N/NC(=O)c1cccc(S(=O)(=O)N2CCCC2)c1	3.9	3.8	-6.3	-0.4	-4.5	1.6	x
CC(=O)Nc1ccc(S(=O)(=O)N2CCCC(C(=O)O)C2)cc1 (stereo not given)	6.1	5.7	-1.7	11.2	2.7	-11.8	x
CC1=NN(c2ccccc2)C(=O)/C1=C/c1c(O)n(-c2ccc(F)cc2)[nH]c1=O	-1.3	4.8	46.5*	11.8	0.0	50.9*	50.8*	Fam108b inh=5.0
SMILES	PAD4 FP inh	LYPLA2 counter	Fam108B inh	GSTO1 inh	LYPLA1 inh	PME-1 inh	Fam108b confirm	others
CC(C)(C)NC(=O)c1ccccc1NC(=O)C1CCCO1 (stereo not given)	-4.4	-1.3	-3.0	-2.4	-1.3	-1.3	x
CCN(CC)S(=O)(=O)c1ccc(N/N=C/c2ccc(O)cc2O)nc1	1.7	-1.1	21.6*	3.2	-5.1	48.1*	5.8
O=C(O)c1ccc2nc(-c3ccccc3)c(-c3ccccc3)nc2c1	-7.1	9.3	0.3	-2.1	2.0	-0.7	x
CCOc1ccc(NS(=O)(=O)c2ccc(C(=O)N3CCN(C(C)=O)CC3)cc2)cc1	6.7	12.2	-3.6	4.7	5.9	0.6	x
Cc1c(O)ccc(/C=N/Nc2nc(-c3cccnc3)nc3ccccc23)c1O	-2.1	-22.8	38.6*	-114.2	-17.3	39.8*	+
Cc1cccc(C)c1NC(=S)/C(=C(\[O-])c1cccs1)[n+]1ccccc1	-4.2	-5.3	-1.8	0.9	0.6	-3.9	x
O=C(Nc1ccc(Oc2ccc(Cl)cc2)c(Cl)c1)c1cc(I)cc(I)c1O	-1.6	-2.2	18.2*	-0.8	12.9	8.4	-2.3
COc1ccc(Nc2ncnc3sc(-c4ccccc4)cc23)cc1OC	1.8	-5.9	54.2*	-0.2	2.2	38.9*	-11.8
CNc1ccccc1	-0.6	1.2	x	x	-0.4	-1.3	x
COc1ccc(NC(=O)N2CCCc3cc(C)ccc32)c(OC)c1	-2.9	-4.4	-0.3	6.0	-5.3	5.9	x
Oc1c(C=NCc2ccccc2)sc2ccccc12	0.6	-2.0	-6.7	4.8	-1.4	1.7	x
N#Cc1c(Cl)c(Cl)c2nnc(-c3ccc(Br)cc3)n2c1Cl	2.5	4.6	19.3*	-213.7	1.8	17.3	9.6
OC(COc1cccc2ccccc12)CN1CCN(c2ccc(Cl)cc2)CC1 (stereo not given)	-1.9	1.4	1.1	1.8	-1.9	3.2	x
COc1cc(N)c(C(=O)c2nccc3cc(OC)c(OC)cc23)cc1OC	-0.5	-1.9	0.2	4.0	0.1	3.1	x
O=c1cc(CSc2ccc(Cl)cc2)[nH]c2[nH]n(-c3ccccc3)c(=O)c12	2.4	7.5	19.4*	-191.4	-3.5	9.9	-1.7
O=C1CCCC2=C1C(c1cccs1)Nc1ccc3ncccc3c12 (stereo not given)	2.6	-1.0	0.7	5.2	1.7	0.9	x
